The sample as a whole holds a higher share of the strongest signals than the screen did.
Assays:
Test in all cases: glycan array binding signal (z-score within array); higher = stronger binding
Conditions in all cases: glycan notation: IUPAC condensed, linker removed
[1] = molecular target: Fuc(a1-2)Gal(b1-3)GlcNAc(b1-2)Man(a1-3)[Fuc(a1-2)Gal(b1-3)GlcNAc(b1-2)Man(a1-6)]Man(b1-4)GlcNAc(b1-4)GlcNAc
How it was run: (§1)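 Glycan array binding is given as a within-array Z-score, which can be read as non-binding when negative. The arrays, 3228 of them, came from the Consortium for Functional Glycomics database and were retained only where the protein sequence was available. Z-scores were averaged across arrays of the same protein sequence at different concentrations or buffers and across linkers.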

[2] = molecular target: Fuc(a1-2)Gal(b1-3)[Fuc(a1-4)]GlcNAc(b1-2)Man(a1-3)[Fuc(a1-2)Gal(b1-3)[Fuc(a1-4)]GlcNAc(b1-2)Man(a1-6)]Man(b1-4)GlcNAc(b1-4)GlcNAc
How it was run: as §1

[3] = molecular target: Fuc(a1-2)[Gal(a1-4)]Gal(b1-4)GlcNAc
How it was run: as §1

Gal(a1-3)Gal(b1-4)Glc = molecular target: Gal(a1-3)Gal(b1-4)Glc
How it was run: as §1

Gal(a1-4)Gal(b1-4)GlcNAc = molecular target: Gal(a1-4)Gal(b1-4)GlcNAc
How it was run: as §1

Gal(b1-3)GalNAc = molecular target: Gal(b1-3)GalNAc
How it was run: as §1

[4] = molecular target: Gal(b1-4)GlcNAc(a1-6)Gal(b1-4)GlcNAc
How it was run: as §1

[5] = molecular target: Gal(b1-4)GlcNAc(b1-3)Gal(b1-4)GlcNAc(b1-3)Gal(b1-4)GlcNAc
How it was run: as §1

[6] = molecular target: Gal(b1-4)GlcNAc(b1-3)[Gal(b1-4)GlcNAc(b1-6)]Gal(b1-4)GlcNAc
How it was run: as §1

Gal3S(b1-3)GlcNAc = molecular target: Gal3S(b1-3)GlcNAc
How it was run: as §1

[7] = molecular target: Gal3S(b1-3)[Fuc(a1-4)]GlcNAc
How it was run: as §1

Gal3S4S(b1-4)GlcNAc = molecular target: Gal3S4S(b1-4)GlcNAc
How it was run: as §1

Gal6S(b1-4)GlcNAc = molecular target: Gal6S(b1-4)GlcNAc
How it was run: as §1

Gal6S(b1-4)GlcNAc6S = molecular target: Gal6S(b1-4)GlcNAc6S
How it was run: as §1

GalNAc(a1-3)Gal = molecular target: GalNAc(a1-3)Gal
How it was run: as §1

[8] = molecular target: GalNAc(b1-4)GlcNAc(b1-2)Man(a1-3)[GalNAc(b1-4)GlcNAc(b1-2)Man(a1-6)]Man(b1-4)GlcNAc(b1-4)GlcNAc
How it was run: as §1

GlcA(b1-3)GlcNAc = molecular target: GlcA(b1-3)GlcNAc
How it was run: as §1

GlcA(b1-6)Gal = molecular target: GlcA(b1-6)Gal
How it was run: as §1

[9] = molecular target: GlcNAc(b1-4)GlcNAc(b1-4)GlcNAc
How it was run: as §1

[10] = molecular target: Man(a1-3)[Man(a1-6)]Man(a1-6)[Man(a1-3)]Man(b1-4)GlcNAc(b1-4)GlcNAc
How it was run: as §1

Man(b1-4)GlcNAc = molecular target: Man(b1-4)GlcNAc
How it was run: as §1

Neu5Ac(a2-3)Gal = molecular target: Neu5Ac(a2-3)Gal
How it was run: as §1

[11] = molecular target: Neu5Ac(a2-3)Gal(b1-4)[Fuc(a1-3)]GlcNAc
How it was run: as §1

[12] = molecular target: Neu5Ac(a2-6)Gal(b1-4)GlcNAc(b1-2)Man(a1-3)Man(b1-4)GlcNAc(b1-4)GlcNAc
How it was run: as §1

[13] = molecular target: Neu5Ac(a2-6)Gal(b1-4)GlcNAc(b1-2)Man(a1-6)[GlcNAc(b1-2)Man(a1-3)]Man(b1-4)GlcNAc(b1-4)GlcNAc
How it was run: as §1

[14] = molecular target: Neu5Ac(a2-8)Neu5Ac(a2-3)[GalNAc(b1-4)]Gal(b1-4)Glc
How it was run: as §1

[15] = molecular target: Neu5Ac(a2-8)Neu5Ac(a2-8)Neu5Ac(a2-8)Neu5Ac(a2-3)[GalNAc(b1-4)]Gal(b1-4)Glc
How it was run: as §1

[16] = molecular target: Neu5Gc(a2-3)Gal(b1-4)GlcNAc
How it was run: as §1

[17] = molecular target: Fuc(a1-2)Gal(b1-4)GlcNAc(b1-2)Man(a1-3)[Fuc(a1-2)Gal(b1-4)GlcNAc(b1-2)Man(a1-6)]Man(b1-4)GlcNAc(b1-4)GlcNAc
How it was run: as §1

[18] = molecular target: Fuc(a1-2)Gal(b1-4)[Fuc(a1-3)]GlcNAc(b1-2)Man(a1-3)[Fuc(a1-2)Gal(b1-4)[Fuc(a1-3)]GlcNAc(b1-2)Man(a1-6)]Man(b1-4)GlcNAc(b1-4)GlcNAc
How it was run: as §1

[19] = molecular target: Fuc(a1-2)[Gal(a1-3)]Gal(b1-4)GlcNAc(b1-2)Man(a1-3)[Fuc(a1-2)[Gal(a1-3)]Gal(b1-4)GlcNAc(b1-2)Man(a1-6)]Man(b1-4)GlcNAc(b1-4)GlcNAc
How it was run: as §1

[20] = molecular target: Fuc(a1-2)[GalNAc(a1-3)]Gal(b1-4)GlcNAc(b1-2)Man(a1-3)[GalNAc(a1-3)[Fuc(a1-2)]Gal(b1-4)GlcNAc(b1-2)Man(a1-6)]Man(b1-4)GlcNAc(b1-4)GlcNAc
How it was run: as §1

[21] = molecular target: Fuc(a1-3)[Gal(b1-4)]Glc6S
How it was run: as §1

[22] = molecular target: Fuc(a1-3)[Gal(b1-4)]GlcNAc
How it was run: as §1

[23] = molecular target: Fuc(a1-3)[Gal(b1-4)]GlcNAc(b1-2)Man(a1-3)[Fuc(a1-3)[Gal(b1-4)]GlcNAc(b1-2)Man(a1-6)]Man(b1-4)GlcNAc(b1-4)GlcNAc
How it was run: as §1

[24] = molecular target: Fuc(a1-3)[Gal3S(b1-4)]GlcNAc
How it was run: as §1

Gal(a1-6)Glc = molecular target: Gal(a1-6)Glc
How it was run: as §1

[25] = molecular target: Gal(b1-3)Gal(b1-4)GlcNAc(b1-2)Man(a1-3)[Gal(b1-3)Gal(b1-4)GlcNAc(b1-2)Man(a1-6)]Man(b1-4)GlcNAc(b1-4)GlcNAc
How it was run: as §1

[26] = molecular target: Gal(b1-3)[Neu5Ac(a2-6)]GalNAc
How it was run: as §1

[27] = molecular target: Gal(b1-4)GalNAc(b1-3)[Fuc(a1-2)]Gal(b1-4)GlcNAc
How it was run: as §1

Gal(b1-4)Glc = molecular target: Gal(b1-4)Glc
How it was run: as §1

[28] = molecular target: Gal(b1-4)GlcNAc(b1-2)Man(a1-3)[Man(a1-6)]Man(b1-4)GlcNAc(b1-4)GlcNAc
How it was run: as §1

[29] = molecular target: Gal(b1-4)GlcNAc(b1-3)Gal(b1-4)GlcNAc
How it was run: as §1

[30] = molecular target: Gal3S(b1-4)[Fuc(a1-3)]Glc
How it was run: as §1

Gal4S(b1-4)GlcNAc = molecular target: Gal4S(b1-4)GlcNAc
How it was run: as §1

[31] = molecular target: GlcNAc(a1-4)Gal(b1-4)GalNAc
How it was run: as §1

[32] = molecular target: GlcNAc(a1-4)Gal(b1-4)GlcNAc(b1-3)Gal(b1-4)GlcNAc
How it was run: as §1

[33] = molecular target: GlcNAc(b1-2)Man(a1-3)[GlcNAc(b1-2)Man(a1-6)]Man(b1-4)GlcNAc(b1-4)GlcNAc
How it was run: as §1

[34] = molecular target: Man(a1-3)[Man(a1-6)]Man(b1-4)GlcNAc(b1-4)GlcNAc
How it was run: as §1

[35] = molecular target: Neu5Ac(a2-3)Gal(b1-3)GalNAc
How it was run: as §1

[36] = molecular target: Neu5Ac(a2-3)Gal(b1-3)[Fuc(a1-4)]GlcNAc(b1-3)Gal(b1-4)[Fuc(a1-3)]GlcNAc
How it was run: as §1

[37] = molecular target: Neu5Ac(a2-3)Gal(b1-4)[Fuc(a1-3)]GlcNAc(b1-6)[Gal(b1-3)]GalNAc
How it was run: as §1

[38] = molecular target: Neu5Ac(a2-6)Gal(b1-4)GlcNAc
How it was run: as §1

B1: Adiponectin (Rattus norvegicus), Q8K3R4 (protein)
chain: MLLLQALLFLLILPSHEGITATEGPGALVPPPKETCAGWMAGIPGYPGHNGIPGRDGRDGTPGEKGEKGDAGVLGPKGDPGDAGMTGAEGPRGFPGTPGRKGEPGEAAYMYHSAFSVGLETRVTVPNVPIRFTKIFYNQQNHYDGSTGKFHCNIPGLYYFSYHITVYMKDVKVSLFKKDKAVLFTYDQYQEKNVDQASGSMLLHLEVGDQVWLQVYGEGDNNGLYADNVNDSTFTGFLLYHDTN
glycan array binding signal (z-score) [1]: 4.69
glycan array binding signal (z-score) [2]: 2.87
glycan array binding signal (z-score) [3]: -0.75
glycan array binding signal (z-score) (Gal(a1-3)Gal(b1-4)Glc): 2.17
glycan array binding signal (z-score) (Gal(a1-4)Gal(b1-4)GlcNAc): -0.311
glycan array binding signal (z-score) (Gal(b1-3)GalNAc): -0.573
glycan array binding signal (z-score) [4]: -0.335
glycan array binding signal (z-score) [5]: 3.09
glycan array binding signal (z-score) [6]: 0.332
glycan array binding signal (z-score) (Gal3S(b1-3)GlcNAc): -0.814
glycan array binding signal (z-score) [7]: 1.13
glycan array binding signal (z-score) (Gal3S4S(b1-4)GlcNAc): 0.706
glycan array binding signal (z-score) (Gal6S(b1-4)GlcNAc): 1.04
glycan array binding signal (z-score) (Gal6S(b1-4)GlcNAc6S): -0.915
glycan array binding signal (z-score) (GalNAc(a1-3)Gal): 2.96
glycan array binding signal (z-score) [8]: 4.32
glycan array binding signal (z-score) (GlcA(b1-3)GlcNAc): -0.577
glycan array binding signal (z-score) (GlcA(b1-6)Gal): -0.389
glycan array binding signal (z-score) [9]: 4.87
glycan array binding signal (z-score) [10]: -0.767
glycan array binding signal (z-score) (Man(b1-4)GlcNAc): 0.155
glycan array binding signal (z-score) (Neu5Ac(a2-3)Gal): 0.212
glycan array binding signal (z-score) [11]: 0.007
glycan array binding signal (z-score) [12]: 0.717
glycan array binding signal (z-score) [13]: -0.838
glycan array binding signal (z-score) [14]: 0.022
glycan array binding signal (z-score) [15]: 0.861
glycan array binding signal (z-score) [16]: -0.295

B2: Neuropilin-1 (Homo sapiens), O14786 (protein)
chain: FKCMEALGMESGEIHSDQITASSQYSTNWSAERSRLNYPENGWTPGEDSYREWIQVDLGLLRFVTAVGTQGAISKETKKKYYVKTYKIDVSSNGEDWITIKEGNKPVLFQGNTNPTDVVVAVFPKPLITRFVRIKPATWETGISMRFEVYGCKITDYPCSGMLGMVSGLISDSQITSSNQGDRNWMPENIRLVTSRSGWALPPAPHSYINEWLQIDLGEEKIVRGIIIQGGKHRENKVFMRKFKIGYSNNGSDWKMIMDDSKRKAKSFEGNNNYDTPELRTFPALSTRFIRIYPERATHGGLGLRMELLGCEVE
glycan array binding signal (z-score) [1]: 1.14
glycan array binding signal (z-score) [17]: 5.83
glycan array binding signal (z-score) [18]: 4.73
glycan array binding signal (z-score) [19]: 6.43
glycan array binding signal (z-score) [20]: 5.34
glycan array binding signal (z-score) [21]: 0.455
glycan array binding signal (z-score) [22]: -0.168
glycan array binding signal (z-score) [23]: 10.4
glycan array binding signal (z-score) [24]: -0.158
glycan array binding signal (z-score) (Gal(a1-6)Glc): -0.168
glycan array binding signal (z-score) [25]: 6.05
glycan array binding signal (z-score) [26]: -0.23
glycan array binding signal (z-score) [27]: -0.281
glycan array binding signal (z-score) (Gal(b1-4)Glc): -0.292
glycan array binding signal (z-score) [28]: -0.228
glycan array binding signal (z-score) [29]: -0.228
glycan array binding signal (z-score) [30]: 0.036
glycan array binding signal (z-score) (Gal4S(b1-4)GlcNAc): -0.235
glycan array binding signal (z-score) (Gal6S(b1-4)GlcNAc): -0.225
glycan array binding signal (z-score) [8]: 0.263
glycan array binding signal (z-score) (GlcA(b1-6)Gal): -0.189
glycan array binding signal (z-score) [31]: 1.27
glycan array binding signal (z-score) [32]: -0.004
glycan array binding signal (z-score) [33]: -0.176
glycan array binding signal (z-score) [34]: -0.133
glycan array binding signal (z-score) [35]: -0.216
glycan array binding signal (z-score) [36]: 0.065
glycan array binding signal (z-score) [37]: 0.942
glycan array binding signal (z-score) [38]: -0.254
